A selection: hits, their analogues and other compounds. The true share with any hit is near 27%.
CYP2C9 act: CYP2C9 (human) activation. P11712. recombinant CYP2C9, luciferin-H conversion, luminescence; stronger effect = higher value; factor 1 = untreated enzyme, 0 = blocked. activation factor at 5 µM. 1.4% of 96,000 active;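 active means activation factor of 2 or more for CYP2C9 at a 5 µM dose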;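 further: 0 = sulfaphenazole-blocked wells and 1 = vehicle-only wells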
CYP2C9 inhib: blocks human cytochrome P450 2C9; P11712; CYP2C9 Supersomes, luciferin-H conversion, luminescence; inhibition, % at 5 µM; 20% of 96,000 active; AID 777;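 active means blocking of liver enzyme CYP2C9 beyond about 50% at 5 µM, limit read from the data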
CYP2C19 activ: activators of human cytochrome P450 2C19 | recombinant CYP2C19, luciferin-H EGE luminescence; stronger effect = higher value; 0 = fully inhibited enzyme, 1 = untreated enzyme | activation factor at 5 µM | 96,000 tested, under 10 active | AID 1025;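 active means activation factor of at least 2 at 5 µM in the primary screen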;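 further: 0 = wells with 2.5 mM tranylcypromine and 1 = vehicle-only wells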
Target sequence (P33261 whole entry, looked up): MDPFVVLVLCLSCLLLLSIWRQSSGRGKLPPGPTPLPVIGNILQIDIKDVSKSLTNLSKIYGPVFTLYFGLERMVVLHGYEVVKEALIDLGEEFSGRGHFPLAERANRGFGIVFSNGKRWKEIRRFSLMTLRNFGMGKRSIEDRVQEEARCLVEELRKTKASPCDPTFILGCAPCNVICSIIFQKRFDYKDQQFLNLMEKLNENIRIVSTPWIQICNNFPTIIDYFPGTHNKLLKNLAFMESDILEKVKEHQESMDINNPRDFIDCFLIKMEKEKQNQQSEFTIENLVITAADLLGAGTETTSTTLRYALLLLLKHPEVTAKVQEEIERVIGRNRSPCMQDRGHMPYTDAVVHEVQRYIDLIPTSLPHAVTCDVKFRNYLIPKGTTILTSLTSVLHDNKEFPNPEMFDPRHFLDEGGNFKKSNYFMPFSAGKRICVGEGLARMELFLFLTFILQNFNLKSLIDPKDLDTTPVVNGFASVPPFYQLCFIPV
sEH inhibitor: soluble epoxide hydrolase (human) inhibition. P34913. recombinant human sEH enzymatic activity assay. inhibition, % at 2 µM. 0.34% of 91,000 active. AID 707; in the data active means inhibition above about 80%
CYP2C19 inhib: blocks human cytochrome P450 2C19 | P33261 | CYP2C19 Supersomes, luciferin-H EGE luminescence, 30 min | inhibition, % at 5 µM | 21% of 96,000 active | AID 778;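 active means CYP2C19 inhibition above a set limit at 5 µM in the primary screen, cut at about 50% in these data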;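 further: plate controls were negative control wells for no effect and 2.5 mM tranylcypromine positive control for full effect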
sEH act: increases human soluble epoxide hydrolase activity; purified human sEH enzymatic activity, activator screen; 0.04% of 91,000 active; P34913; AID 717; activation, % at 2 µM; in the data active means activation above about 37%
The depositor's hits bear a star; / = no result shown.

SMILES | CYP2C9 act | CYP2C9 inhib | CYP2C19 activ | sEH inhibitor | CYP2C19 inhib | sEH act
COc1cccc(C2C3=C(CC(C)(C)CC3=O)Nc3cc4c(cc32)OCO4)c1 (stereo unspecified) | 0.1 | 92.7* | 0.3 | -4.8 | 71.8* | 8.6
CC1CCc2c(sc(NS(=O)(=O)c3ccccc3)c2C(=O)OC(C)C)C1 (stereo unspecified) | / | / | / | 5.2 | / | -5.2
C=CCN(CC(=O)Nc1c(C)cccc1CC)C(=O)SCCC | 0.9 | 12.3 | 0.4 | 1.4 | 64.6* | 1.8
Cc1ccnc(N2CCN(c3c4c(c(C#N)c5nc6ccccc6n35)CCC4)CC2)c1 | / | / | / | -6.7 | / | 10.6
CCC(=O)c1ccccc1OCCCN1C(=O)NC(C)(C)C1=O | 0.5 | 47.9 | 0.4 | -12.2 | 61.9* | 10.2
CC1CCC/C(=N\NC(=O)COc2ccc(Cl)cc2Cl)C1 (stereo unspecified) | 0.7 | 34.7 | 0.2 | 26.1 | 79.9* | -28.1
CN(c1cccc(NC(=O)COc2ccccc2)c1)S(C)(=O)=O | 1 | 4.6 | 0.8 | -9.8 | 18.8 | 13.5
CCc1nc(NCCCn2ccnc2)c2oc3ccccc3c2n1 | 0 | 98.5* | 0.1 | 6.5 | 90.8* | -8.2
CCn1c(SCC(=O)Nc2ccc3c(c2)OCCO3)nnc1-c1cccs1 | 0.5 | 52.4* | 0.7 | 4.1 | 33.2 | -4.0
Nc1sc2c(c1C(=O)NC1CCS(=O)(=O)C1)CCC2 (stereo unspecified) | 0.6 | 35.5 | 1 | 3.4 | 4.6 | -4.0
CN1CCC(OC(=O)COc2ccc(C(C)(C)C)cc2)CC1 | 1 | 4.1 | 0.9 | 11.0 | 5.5 | -11.3
COC(=O)C1CCN(C(=O)C2CCCCC2)CC1 | 0.8 | 22.5 | 0.3 | 5.4 | 65.9* | -3.1
CCn1nnnc1Oc1ccc(Cl)cc1 | 1 | -3.1 | 0.6 | 6.7 | 35.6 | -5.5
C=CCn1c(SCC(=O)Nc2cc(C)cc(C)c2)nnc1-c1cnccn1 | 1 | -3.3 | 1 | 16.3 | 3.5 | -16.7
CCC(C)(C)NC(=O)C(c1ccco1)N(C(=O)CNC(=O)c1cccs1)c1cccnc1 (stereo unspecified) | / | / | / | 6.5 | / | -1.3
CC(C)(C)SCCNC(=O)CSCc1ccc([N+](=O)[O-])cc1 | 0.8 | 23.5 | 1 | 16.2 | -1.2 | -17.8
Cn1c(SCc2ccccc2)nnc1-c1ccncc1 | 0.7 | 34.0 | 0.1 | -3.0 | 90.8* | 2.6
Cc1cc(=S)cc(C)n1CCCn1ccnc1 | 1 | 2.2 | 1.1 | / | -8.1 | /
COc1ccc2c(c1OC)C(=O)OC2C1c2c(cc3c(c2OC)OCO3)CCN1C (stereo unspecified) | 0.1 | 89.0* | 0.1 | / | 89.3* | /
Cc1ccc(CCN2CC(C(=O)NCCCN3CCCCCC3)CC2=O)cc1 (stereo unspecified) | 1.1 | -10.4 | 1.1 | / | -13.4 | /
Cc1ccc(S(=O)(=O)NCC(=O)OC2CCOC2=O)cc1 (stereo unspecified) | 1.1 | -10.8 | 1 | -3.0 | -2.3 | 2.6
Cc1ccc(C(=O)C2COC(=O)C2)cc1 (stereo unspecified) | 1.1 | -6.8 | 1 | -4.0 | -0.2 | 7.4
CCN(CCC(=O)Nc1cc(OC)cc(OC)c1)Cc1ccccc1 | 0.9 | 9.3 | 0.8 | / | 23.3 | /
CCn1c(SCC(=O)N2CCOCC2)nc2sc3c(c2c1=O)CCCC3 | 0.3 | 65.6* | 0.6 | / | 37.6 | /
Cc1ccc(S(=O)(=O)c2ccc(Oc3cccc(C)c3)cc2)cc1 | 0.5 | 52.7* | 0.7 | 5.7 | 31.4 | -7.5
SMILES | CYP2C9 act | CYP2C9 inhib | CYP2C19 activ | sEH inhibitor | CYP2C19 inhib | sEH act
CCCCOP(=O)(c1ccc(N(C)C)cc1)C(O)c1ccncc1 (stereo unspecified) | 0.3 | 73.7* | 0.2 | -13.2 | 80.1* | 15.5
CC1(C)N([O-])C2=C(c3ccccc3C2=O)[N+](=O)C1(C)C | 0.8 | 15.7 | 0.6 | -4.6 | 44.0 | 3.6
CC(NC(=O)Cn1c(=O)oc2cc(S(=O)(=O)N3CCCC3)ccc21)c1ccccc1 (stereo unspecified) | 0.1 | 90.0* | 0.9 | 11.2 | 5.0 | -11.8
CSc1nc(C)c(CCOCc2ccccc2)c(=O)[nH]1 | 0.5 | 49.3 | 0.3 | / | 69.1* | /
CCCCSc1nc(N)c(NC(=O)c2ccco2)c(=O)[nH]1 | 1.1 | -9.6 | 1.2 | -6.2 | -21.2 | 4.8
COC(=O)c1cnn(C(=O)c2ccccc2Br)c1N | 1 | -2.9 | 0.6 | 5.0 | 37.4 | -2.3
Cc1ccc(-c2csc3ncn(-n4c(C)ccc4C)c(=O)c23)o1 | 0.5 | 47.0 | 0.1 | -6.0 | 87.0* | 5.3

Source: PubChem BioAssay (several laboratories)
